Experiment in all cases: NCI-60 one-dose screen, 48 h (100 = growth as untreated, 0 = no growth, -100 = all killed)
Assay [1] has as its system HCT-15 colon. Particulars: 10 µM.
For assay [2], the system named is HT29 colon. As to conditions: 10 µM.
Assay [3] concerns SNB-75 CNS. Particulars: 10 µM.
Assay [4] relates to SNB-19 CNS. Particulars: 10 µM.
For assay [5], the system named is U251 CNS. Particulars: 10 µM.
The subject of assay [6] is PC-3 prostate. As to conditions: 10 µM.
For assay [7], the system named is SK-MEL-5 melanoma. Particulars: 10 µM.
Assay [8] deals with UACC-62 melanoma. As to conditions: 10 µM unless noted.
Assay [9] relates to LOX IMVI melanoma. Particulars: 10 µM.
Assay [10] deals with SK-MEL-28 melanoma. Particulars: 10 µM.

This is part of a sample that, as a whole, favours compounds with a hit. Of some 83,000 tested, about 20% had one in any assay.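 Compound tested at a single concentration for 48 hours in 96-well plates; a percent growth value below 10 was scored as active.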 Values without a mark were called inactive. Calls of active or inactive are those of the source.

Turning to `COc1cc(-c2ccc(NC(=O)NC3CC3)c(OC)c2)ccc1NC(=O)NC1CC1`, the growth was 31.2% in [1]; 48.6% in [2]; 89.4% in assay [3]; 84.7% in [4]; 37.4% in assay [5]; 41.6% in assay [6]. The growth in assay [7] was 47.6%; in assay [8] it was 70.7%; in assay [9], 36.8%; in assay [10] it was 86.7%.

`O=C1C=C(Nc2ccc([N+](=O)[O-])cc2)c2ccccc2C1=O`: the growth in [1] is 31.2%; in [2] it was 99.4%; in assay [3] it was 42.9%; in assay [4], 52.8%; in assay [5] it was 28.5%; in assay [6] it was 23.9%. Also, the growth was 11.7% in assay [7], 17.7% in assay [8], 9.66% (active) in [9] and 50.3% in assay [10].

On to `COc1cc2cc(c1Cl)N(C)C(=O)C[C@H](OC(=O)[C@H](C)N(C)C(C)=O)[C@]1(C)O[C@H]1[C@H](C)[C@@H]1C[C@@](O)(NC(=O)O1)[C@H](OC)C=C/C=C(\C)C2`, for which the growth in assay [1] was -14.5% (active); in assay [2], -29.3% (active); in [3], -49% (active); in [4] it was 14.4%; in [5], 11.5%; in [6], 0.19% (active). Further, the values for the growth in [7], in assay [8] and in [9] were -24.4% (active), 9.3% (active) and 18.4%, respectively.

As for `Cc1cccc(CO)c1`, the growth in assay [1] was 105%; in assay [2], 108%; in [3], 95.1%; in assay [4], 107%; in assay [5], 94.5%; in assay [6], 104%. For the same molecule, the growth in [7] is 99.7%; in assay [8], 104%; in assay [9] it was 100%; in assay [10], 109%.

For `O=C1N(C[P+](c2ccccc2)(c2ccccc2)c2ccccc2)CCCN1C[P+](c1ccccc1)(c1ccccc1)c1ccccc1`, the growth in [1] is 110%; in assay [2], 102%; in assay [3] it was 88.4%; in [4], 98.3%; in [5], 95.2%; in [6] it was 92.5%. Moreover, the growth in [7] was 106%; in [8], 94.7%; in assay [9] it was 108%; in [10], 102%.

Take `Cc1ccc(O)c(C(=O)c2ccccc2)c1`: the growth was 104% in assay [1]; 104% in assay [2]; 96.6% in assay [3]; 92.2% in [4]; 105% in assay [5]; 101% in assay [6]. In addition, the growth in [7] was 105%; in assay [8] it was 96.6%; in [9], 99.3%; in assay [10] it was 110%.

For the molecule `c1cc2cccc3c4cccc5cccc(c(c1)c23)c54`, the growth was 99.9% in assay [1]; 110% in assay [2]; 88.5% in [3]; 99.5% in assay [4]; 120% in [5]; 93.5% in assay [6]. Moreover, the growth in assay [7] is 102%; in [8], 93.2%; in [9], 97.7%; in [10], 107%.

Take `Nc1nc(OCc2ccccc2)c2[nH]cnc2n1`: the growth is 63.7% in assay [1]; 105% in [2]; 8.69% (active) in assay [3]; 104% in assay [4]; 100% in [5]; 84.4% in [6]. In addition, the values for the growth in [7], in assay [8] and in assay [9] were 94%, 86.1% and 83.1%, respectively.

Regarding `CCOC(=O)CNN`, the growth was 108% in assay [1]; 105% in [2]; 94.7% in assay [3]; 100% in assay [4]; 95.7% in assay [5]; 99.3% in assay [6]. The growth is 90.5% in assay [7], 103% in assay [8], 90.6% in [9] and 115% in assay [10].

For `CC1CC(O)C2C3(C)CCCC2(COC3=O)C12CCC1(CCOC1=O)O2` (configuration not stated), the growth was 102% in assay [1]; 109% in assay [2]; 96.4% in assay [3]; 108% in assay [4]; 102% in assay [5]; 94% in assay [6]. Besides, the growth is 111% in [7], 114% in assay [8], 107% in [9] and 111% in assay [10].

In the case of `O=C1c2ccccc2C(=O)c2c1ccc(C(=O)O)c2[N+](=O)[O-]`, the growth was 105% in assay [1]; 93.8% in assay [2]; 91.2% in [3]; 109% in [4]; 99.6% in [5]; 94.8% in assay [6]. The growth in assay [7] is 109%; in assay [8] it was 106%; in assay [9] it was 88.4%; in assay [10], 101%.

For `OCc1ccc(-c2ccc(-c3ccc(CO)s3)o2)s1`, the growth was 51% in [1]; -26.5% (active) in assay [2]; 58.8% in [3]; 78.4% in assay [4]; 15.3% in assay [5]; 73.1% in assay [6]. The growth in [7] is 60.6%; in assay [8], -35% (active); in assay [9], 73.2%.

As to `OCC(O)C(O)C(O)C(O)/C=N/O` (configuration not stated), the growth in [1] is 105%; in assay [2] it was 103%; in assay [3], 96.1%; in [4], 98.3%; in assay [5], 91%; in assay [6], 73.2%. Moreover, the growth in assay [7] is 101%; in assay [8] it was 93.3%; in [9], 98.3%; in assay [10], 114%.

For `COC(=O)Nc1nc2ccc(C(=O)c3ccc(F)cc3)cc2[nH]1`, the growth in [1] is 5.81% (active); in [2], 7.47% (active); in assay [3] it was 31%; in [4], 33.5%; in [5] it was 14.3%; in assay [6], 2.25% (active). The growth was 13.6% in assay [7], 36% in assay [8], 28.4% in assay [9] and 54.2% in assay [10].

These data come from PubChem BioAssay (NCI).
